# Only some compounds are listed: those with a hit (about 2.7% of all), similar ones and a draw of the others.
# RXFP1 antag: antagonists of human relaxin receptor RXFP1. Q9HBX9. HEK293-RXFP1, relaxin-stimulated cAMP HTRF, 30 min; hits give low values. activity change, negative = inhibition, % at 57.5 µM. actives 0.59% (n = 350,000);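 active = activity change of -60% or lower, but not beyond a set lower limit; inconclusive = change between -60% and -40%, or beyond the set limit; inactive = change above -40%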; also: % is scaled to controls: 0 for no effect and ±100 for the full control effect
# ClpP mod: qHTS Assay for Activators of ClpP; ATP-dependent Clp protease proteolytic subunit (Bacillus subtilis (strain 168)), P80244; purified B. subtilis ClpP, FRET peptide cleavage, 20 min; Potency, µM (highest dose often 57.5 µM), without a hit: top-dose activity change, negative = active; actives 1.9% (n = 340,000); active = well fitted falling curve with a large enough effect; inconclusive = small, poorly fitted or top-dose-only effect; inactive = no such curve, though single readings can be large or run the other way; also: potency is read from the fitted curve at half-maximal effect; the source files actives as falling curves though it sought activators and does not explain the sign; nearly all actives have a fitted effect of over 65% in size
# Target sequence (P80244 whole entry, looked up): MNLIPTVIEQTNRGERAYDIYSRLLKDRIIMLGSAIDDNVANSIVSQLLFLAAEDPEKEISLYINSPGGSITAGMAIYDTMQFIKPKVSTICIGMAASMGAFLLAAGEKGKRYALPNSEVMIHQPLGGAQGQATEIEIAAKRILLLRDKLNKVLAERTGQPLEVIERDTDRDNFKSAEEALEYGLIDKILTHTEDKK
#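 ClpP 10 microg/mL final, pH 8 Tris/KCl buffer with BSA, glycerol, Tween-20; compound pinned in; FRET-FV substrate; RT 20 min; Ex320/Em430; ΔFRET vs ADEP 5.8 microM, DMSO, no enzyme.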
# pAkt inh: Akt phosphorylation inhibition. activity change, % for hits at 50 µM. Neuro2A IGF-stimulated pAkt S473 HTRF, 20 min; hits give low values. actives 0.32% (n = 360,000); in the data active = activity change below about -80%; inconclusive = mostly about -51% to -80%; also: % is scaled to controls: 0 for no effect and ±100 for the full control effect
#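 Neuro2A cells in DMEM with 0.5% FBS, overnight at 37 deg C, given compound at single 50 µM final, then IGF (6 nM final) for 20 min at 37 deg C. Lysed; phospho-Akt Ser473 by HTRF after 24 h, 665/615 ratio.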
# RXFP1 agonist: RXFP1 (human) receptor agonism; Q9HBX9; HEK293T-RXFP1 cAMP TR-FRET, 30 min; response scale: percent of porcine relaxin response, buffer zero; Potency, µM (top dose mostly 57.5 µM), for inactives: at the top dose activation, most hits filed as activators; actives 0.3% (n = 370,000); active = well fitted activation curve with a large enough effect; inconclusive = small, poorly fitted or top-dose-only effect; also: potency is read from the fitted curve at half-maximal effect; % is scaled to controls: 0 for no effect and ±100 for the full control effect; nearly all actives have a fitted effect of over 60% in size
#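 cAMP rise read by TR-FRET after 30 min, 37C compound exposure (up to 58 uM) in RXFP1-transfected HEK293 cells with Ro 20174 present. EC50 from Hill-equation fits, with 29 nM porcine relaxin as 100% and buffer as basal.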
# gsp ag: activates gsp, the McCune-Albright syndrome mutation. gsp mutant cells, cAMP HTRF, 30 min. Potency, µM (top dose mostly 76.9 µM), for inactives: at the highest dose activation (cAMP increase), most hits filed as activators. actives 0.13% (n = 340,000); active = well fitted activation curve with a large enough effect; inconclusive = small, poorly fitted or top-dose-only effect, or another doubt; inactive = no such curve, though single readings can be large or run the other way; cell line not stated here;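 also: phosphodiesterase inhibitor Ro 20-1724 added with compounds to block cAMP breakdown; potency is read from the fitted curve at half-maximal effect; nearly all actives have a fitted effect of over 60% in size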
#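 Cells in DMEM/10% FBS with G418 were pretreated with compounds in DMSO plus […] (300 uM stock) for 30 min at 37C. cAMP was measured by HTRF (cAMP-d2 plus anti-cAMP antibody-K) after 30 min at room temperature.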
# gsp antagonist: antagonists of gsp mutant (McCune-Albright syndrome) | gsp-mutant cells, cAMP HTRF, 30 min | Potency, µM (highest dose often 76.9 µM), for inactives: at the highest dose activity change, negative = inhibition, hits mostly inhibitors | actives 0.4% (n = 340,000) | AID 624288; calls by dose curve; cell line not stated here;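 also: intracellular cAMP measured with PDE inhibitor Ro 20-1724 present during compound exposure; potency is read from the fitted curve at half-maximal effect; % is scaled to controls: 0 for no effect and ±100 for the full control effect; nearly all actives have a fitted effect of over 65% in size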
#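 Cells in G418 medium, seeded 16-24 h, 37C; buffer exchange to DPBS + 1 mM CaCl2, 0.5 mM MgCl2, 0.05% BSA; cpds in DMSO + […] (300 uM stock), 30 min 37C; HTRF cAMP detection.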
# * hit, by the source's call; i = inactive; u = inconclusive; x = no result shown; [ ] = dose if it differs, or a comment.
SMILES,RXFP1 antag,ClpP mod,pAkt inh,RXFP1 agonist,gsp ag,gsp antagonist
COc1ccc2[nH]c(C(=O)O)c(CCNC(C)=O)c2c1,5,8.9µM*,i,0%,-4%,9%
COCCN=c1scc(-c2ccco2)n1/N=C/c1ccc(O)c(O)c1O,-104*,x,i,-2%,-17%[15.4 µM],u
Cn1cc(C(=O)c2ccc(Cl)cc2Cl)cc1C(=O)N/N=C(\N)COc1ccc(Cl)cc1,-25,x,i,2%,6%[15.4 µM],u
CCN1CCN(C(=O)Nc2cccc3ccccc23)CC1,22,11µM*,i,0%,-41%,-2%
COc1cc2nc(C#N)nc(N)c2cc1OC,x,-1%,x,x,x,x
CCOc1ccc(S(=O)(=O)Nc2ccccc2C(=O)NCc2ccco2)cc1,3,25µM*,i,0%,-1%,-9%
COCCN1C(=O)c2ccc(C(=O)Nc3nccs3)cc2C1=O,7,0%,i,0%,2%,-7%
CC(C)c1ccc(/C=C2\C=Cc3ccccc32)cc1,x,-1%,x,x,x,x
CC(C)c1ccc(NC(=O)C2Cc3c(-c4cccc(F)c4)ccnc3O2)cc1 (stereo not given),x,-4%,i,x,x,x
COc1ccc(-c2nnc(NC(=O)CSc3ccccc3)s2)cc1OC,-2,22µM*,i,6%,u,4%
Cc1ccc(-c2cc(C(=O)NCc3ccco3)c3ccccc3n2)s1,-15,32µM*,i,0%,20%,-8%
Cc1ccc(NC(=O)CSc2nnc(-c3ccccc3)n2C)cc1,x,3%,x,x,x,x
c1ccc2c3c([nH]c2c1)CCCC3,x,-13%,x,x,x,x
O=C(CCS(=O)(=O)c1ccc(Br)cc1)NC1CCCC1,7,0%,i,1%,4µM*,10%
CCCCn1c(-c2nonc2N)nc2ccccc21,-6,-3%,i,-5%,2%,u
CCN(CC)c1ccc(NC(=O)c2cccn2-c2nnc(N3CCCCC3)s2)c(C)c1,-60*,0%,x,-2%,x,x
CCOC(=O)N1CCN(c2ccc(C(=O)c3ccccc3)cc2F)CC1,-5,-1%,i,1%,-16%,32µM*
COC(=O)C1=CN(C2CC2)C=C(C(=O)OC)C1c1ccccc1OC,7,32µM*,i,6%,-9%,-15%
CC(=O)Oc1c(C)cc(Cl)cc1C(=O)Nc1ccc([N+](=O)[O-])cc1Cl,-16,2%,i,6%,-26%,3.5µM*
N#Cc1nc(-c2ccco2)oc1NCc1ccco1,-6,3.2µM*,i,4%,0%,6%
NC(=O)[C@@H]1CSSCCC(=O)N[C@@H](CCCCN=C(N)N)C(=O)NCC(=O)N[C@@H](CC(=O)O)C(=O)N[C@@H](Cc2c[nH]c3ccccc23)C(=O)N2CCC[C@H]2C(=O)N1,-10,x,x,x,x,x
O=C1c2cccc(Cl)c2C(=O)N1c1ccccn1,-11,x,i,x,-4%[15.4 µM],10%
CCOCCn1ccc2c(OCC(=O)Nc3ccc(OC)c(OC)c3)cccc2c1=O,-9,x,i,0%,-23%[15.4 µM],35µM*
CCCCCn1c(=O)c(Cc2ccccc2)c(O)c2ccccc21,7,14µM*,i,4%,2%,-3%
COc1ccc(CCn2c(=O)[nH]c3cc(C(=O)N4CCN(c5ccccc5)CC4)ccc3c2=O)cc1OC,-8,0%,i,3%,-2%[15.4 µM],-8%
SMILES,RXFP1 antag,ClpP mod,pAkt inh,RXFP1 agonist,gsp ag,gsp antagonist
COc1ccc(Oc2nc(C)cc(C)c2C#N)cc1,3,-1%,i,-1%,24%,-7%
Cc1ccc(-n2nnnc2SCc2nc3sc(C)c(C)c3c(=O)[nH]2)cc1,x,3.5µM*,i,4%,0%,8%
Cc1ncc(CO)c2c1Oc1nc(-c3ccccc3)nc(SCC(=O)N(C)c3ccccc3)c1C2,x,x,x,0%,x,x
COc1ccc(-c2ccc(-c3noc(-c4ccco4)n3)c(OC)n2)cc1,-10,28µM*,i,5%,-4%,-2%
COc1cc2c(NC3CCN(C)CC3)nc(N3CCCCC3)nc2cc1OCCOCCN1CCCC1,x,4%,x,x,x,x
COc1ccc(CN(C)C(=O)CNC(=O)c2ccc3ccccc3c2)c(OC)c1,-5,x,i,0%,-8%[15.4 µM],3%
CCOc1ccccc1NC(=O)Cn1c(=O)n(-c2ccc(C)c(C)c2)c(=O)c2oc3ccccc3c21,5,1%,x,13%,x,x
COC(=O)C(Nc1ccccc1Cl)(c1cc(C)c(O)c(C)c1)C(F)(F)F (stereo not given),-64*,1%,i,8%,u,-8%
O=S1(=O)N[C@H](Cc2ccccc2)COc2cc(N3CCC[C@H]3CO)ccc21,x,-5%,i,x,x,x
CC1CCN(S(=O)(=O)c2cccc(-c3cn4cc(Cl)ccc4n3)c2)CC1,-3,35µM*,i,1%,1%,-13%
COc1ccc2ccccc2c1CN1CCN(Cc2ccccc2)CC1,-6,-3%,i,1%,-54%,0%
Cc1c(Cl)cccc1NC(=O)c1cccc(NC(=O)N2CCSc3ncccc32)c1,-12,u,x,2%,x,x
O=C(NCc1cccc(Cl)c1)c1cnccn1,1,-2%,-86%*,0%,-19%,4%
C[C@H]1C[C@H](O)c2ccsc2S1(=O)=O,-9,x,x,x,x,x
CC(=O)N1C(=O)c2cccc3cccc(c23)C(=O)N1C(C)=O,1,25µM*,i,2%,3%,10%
N#Cc1ccc2ccn(CC(=O)NCc3ccccc3)c2c1,15,25µM*,i,1%,5%,5%
Cc1ccc(NC(=O)NC(=O)N(C(C)C)S(C)(=O)=O)nc1,x,35µM*,i,5%,15%,3%
CSCCCN1CCC(n2nccc2NC(=O)CCCc2ccccc2)CC1,-9,1%,i,1%,-17%,4%
O=C(CSc1nc2ccccc2nc1Cc1ccc(F)cc1)Nc1ccc2c(c1)OCO2,6,0%,x,0%,x,x
COc1ccccc1/C=C/C(=O)OCCN1CCOCC1,5,25µM*,i,4%,29%,12%

# Assay outcomes as filed in PubChem.
